Measured values published in the supplement of paper PMC8728848.
Many of the other results were omitted from the sample, so the strongest signals are more common in it than they were.

Tests used:
Assay in all cases: glycan array binding signal (z-score within array); higher = stronger binding
Conditions in all cases: glycan notation: IUPAC condensed, linker removed
[1] = biological target: Fuc(a1-2)Gal(b1-3)GalNAc(a1-3)[Fuc(a1-2)]Gal(b1-4)GlcNAc
Procedure, shortened: (§1)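 From the Consortium for Functional Glycomics database, 3228 arrays were curated, keeping only those whose protein sequence was available. Binding is given as a within-array Z-score averaged across arrays sharing a protein sequence and across linkers. Negative Z-scores can be read as non-binding.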

[2] = biological target: Fuc(a1-2)Gal(b1-4)Fuc(a1-3)]GlcNAc(b1-2)Man(a1-3)[Fuc(a1-2)Gal(b1-4)[Fuc(a1-3)]GlcNAc(b1-2)Man(a1-6)]Man(b1-4)GlcNAc(b1-4)GlcNAc
Procedure, shortened: as §1

[3] = biological target: Fuc(a1-2)Gal6S(b1-4)Glc6S
Procedure, shortened: as §1

[4] = biological target: Fuc(a1-2)[GalNAc(a1-4)]Gal(b1-4)GlcNAc
Procedure, shortened: as §1

[5] = biological target: Fuc(a1-3)[Gal(b1-4)]Glc6S
Procedure, shortened: as §1

[6] = biological target: Fuc(a1-3)[Gal(b1-4)]GlcNAc(b1-2)Man(a1-3)[Fuc(a1-3)[Gal(b1-4)]GlcNAc(b1-2)Man(a1-6)]Man(b1-4)GlcNAc(b1-4)GlcNAc
Procedure, shortened: as §1

[7] = biological target: Fuc(a1-3)[Gal(b1-4)]GlcNAc(b1-3)Gal(b1-4)[Fuc(a1-3)]GlcNAc(b1-3)Gal(b1-4)[Fuc(a1-3)]GlcNAc
Procedure, shortened: as §1

[8] = biological target: Fuc(a1-3)[Gal(b1-4)]GlcNAc(b1-4)Gal(b1-4)[Fuc(a1-3)]GlcNAc
Procedure, shortened: as §1

[9] = biological target: Fuc(a1-4)GlcNAc
Procedure, shortened: as §1

[10] = biological target: Fuc(b1-3)GlcNAc
Procedure, shortened: as §1

[11] = biological target: Gal(a1-3)Gal
Procedure, shortened: as §1

[12] = biological target: Gal(a1-3)Gal(b1-4)GlcNAc(b1-2)Man(a1-3)[Gal(a1-3)Gal(b1-4)GlcNAc(b1-2)Man(a1-6)]Man(b1-4)GlcNAc(b1-4)GlcNAc
Procedure, shortened: as §1

[13] = biological target: Gal(a1-3)Gal(b1-4)[Fuc(a1-3)]GlcNAc
Procedure, shortened: as §1

[14] = biological target: Gal(a1-3)Gal(b1-4)[Fuc(a1-3)]GlcNAc(b1-2)Man(a1-3)[Gal(a1-3)Gal(b1-4)[Fuc(a1-3)]GlcNAc(b1-2)Man(a1-6)]Man(b1-4)GlcNAc(b1-4)GlcNAc
Procedure, shortened: as §1

[15] = biological target: Gal(a1-4)Gal(b1-3)GlcNAc(b1-2)Man(a1-3)[Gal(a1-4)Gal(b1-3)GlcNAc(b1-2)Man(a1-6)]Man(b1-4)GlcNAc(b1-4)GlcNAc
Procedure, shortened: as §1

[16] = biological target: Gal(a1-4)Gal(b1-4)GlcNAc
Procedure, shortened: as §1

[17] = biological target: Gal(a1-4)Gal(b1-4)GlcNAc(b1-2)Man(a1-3)[Gal(a1-4)Gal(b1-4)GlcNAc(b1-2)Man(a1-6)]Man(b1-4)GlcNAc(b1-4)GlcNAc
Procedure, shortened: as §1

[18] = biological target: Gal(a1-4)GlcNAc
Procedure, shortened: as §1

[19] = biological target: Gal(b1-3)GlcNAc(b1-2)Man
Procedure, shortened: as §1

[20] = biological target: Gal(b1-3)GlcNAc(b1-3)Gal(b1-4)Glc
Procedure, shortened: as §1

[21] = biological target: Gal(b1-3)GlcNAc(b1-3)Gal(b1-4)GlcNAc
Procedure, shortened: as §1

[22] = biological target: Gal(b1-3)GlcNAc(b1-3)GalNAc
Procedure, shortened: as §1

[23] = biological target: Gal(b1-3)[GlcNAc(b1-6)]GalNAc
Procedure, shortened: as §1

[24] = biological target: Gal(b1-4)GlcNAc(b1-3)[Gal(b1-4)GlcNAc(b1-6)]GalNAc
Procedure, shortened: as §1

[25] = biological target: Gal(b1-4)GlcNAc6P
Procedure, shortened: as §1

[26] = biological target: GalNAc(a1-3)Gal
Procedure, shortened: as §1

[27] = biological target: GalNAc(a1-3)GalNAc
Procedure, shortened: as §1

[28] = biological target: GalNAc(a1-3)GalNAc(a1-3)Gal(a1-4)Gal(b1-4)GlcNAc
Procedure, shortened: as §1

[29] = biological target: GalNAc(b1-3)Gal(a1-6)Gal(b1-4)Glc
Procedure, shortened: as §1

[30] = biological target: GalNAc(b1-3)GalNAc
Procedure, shortened: as §1

[31] = biological target: GalNAc(b1-4)GlcNAc(b1-2)Man
Procedure, shortened: as §1

[32] = biological target: GlcNAc(a1-3)Gal(b1-4)GlcNAc
Procedure, shortened: as §1

[33] = biological target: GlcNAc(b1-2)[GlcNAc(b1-6)]Man(a1-6)[GlcNAc(b1-2)Man(a1-3)]Man(b1-4)GlcNAc(b1-4)GlcNAc
Procedure, shortened: as §1

[34] = biological target: GlcNAc(b1-3)Gal(b1-4)GlcNAc(b1-3)Gal(b1-4)GlcNAc(b1-2)[GlcNAc(b1-3)Gal(b1-4)GlcNAc(b1-3)Gal(b1-4)GlcNAc(b1-6)]Man(a1-6)[GlcNAc(b1-3)Gal(b1-4)GlcNAc(b1-3)Gal(b1-4)GlcNAc(b1-2)Man(a1-3)]Man(b1-4)GlcNAc(b1-4)[Fuc(a1-6)]GlcNAc
Procedure, shortened: as §1

[35] = biological target: GlcNAc(b1-3)Gal(b1-4)GlcNAc(b1-6)[GlcNAc(b1-3)]Gal(b1-4)GlcNAc
Procedure, shortened: as §1

[36] = biological target: GlcNAc(b1-3)Man
Procedure, shortened: as §1

[37] = biological target: Kdn(a2-3)Gal(b1-3)GalNAc
Procedure, shortened: as §1

[38] = biological target: Man(a1-2)Man(a1-3)[Man(a1-2)Man(a1-6)]Man(a1-6)[Man(a1-2)Man(a1-2)Man(a1-3)]Man(b1-4)GlcNAc(b1-4)GlcNAc
Procedure, shortened: as §1

[39] = biological target: Man(a1-2)Man(a1-6)[Man(a1-3)]Man(a1-6)[Man(a1-2)Man(a1-2)Man(a1-3)]Man(b1-4)GlcNAc(b1-4)GlcNAc
Procedure, shortened: as §1

[40] = biological target: Man(a1-3)[Man(a1-6)]Man(b1-4)GlcNAc(b1-4)[Fuc(a1-6)]GlcNAc
Procedure, shortened: as §1

[41] = biological target: Neu5Ac(a2-3)Gal(b1-3)GlcNAc(b1-3)Gal(b1-3)GlcNAc
Procedure, shortened: as §1

[42] = biological target: Neu5Ac(a2-3)Gal(b1-4)GlcNAc(b1-2)Man(a1-3)[Neu5Ac(a2-3)Gal(b1-4)GlcNAc(b1-2)Man(a1-6)]Man(b1-4)GlcNAc(b1-4)[Fuc(a1-6)]GlcNAc
Procedure, shortened: as §1

[43] = biological target: Neu5Ac(a2-3)Gal(b1-4)GlcNAc(b1-2)Man(a1-3)[Neu5Ac(a2-6)Gal(b1-4)GlcNAc(b1-2)Man(a1-6)]Man(b1-4)GlcNAc(b1-4)GlcNAc
Procedure, shortened: as §1

[44] = biological target: Neu5Ac(a2-3)Gal(b1-4)GlcNAc(b1-3)Gal(b1-4)GlcNAc(b1-3)Gal(b1-4)GlcNAc
Procedure, shortened: as §1

[45] = biological target: Neu5Ac(a2-3)Gal(b1-4)GlcNAc(b1-3)Gal(b1-4)GlcNAc(b1-3)Gal(b1-4)GlcNAc(b1-2)Man(a1-3)[Neu5Ac(a2-3)Gal(b1-4)GlcNAc(b1-3)Gal(b1-4)GlcNAc(b1-3)Gal(b1-4)GlcNAc(b1-2)Man(a1-6)]GalNAc
Procedure, shortened: as §1

[46] = biological target: Neu5Ac(a2-3)Gal(b1-4)[Fuc(a1-3)]GlcNAc(b1-2)Man
Procedure, shortened: as §1

[47] = biological target: Neu5Ac(a2-6)Gal(b1-4)GlcNAc(b1-2)Man(a1-6)[Gal(b1-4)GlcNAc(b1-2)Man(a1-3)]Man(b1-4)GlcNAc(b1-4)GlcNAc
Procedure, shortened: as §1

[48] = biological target: Neu5Ac(a2-6)Gal(b1-4)GlcNAc(b1-3)Gal(b1-4)GlcNAc(b1-6)[Gal(b1-3)]GalNAc
Procedure, shortened: as §1

[49] = biological target: Neu5Ac(a2-6)Gal(b1-4)GlcNAc(b1-3)GalNAc
Procedure, shortened: as §1

[50] = biological target: Neu5Ac(a2-6)GalNAc(b1-4)GlcNAc6S
Procedure, shortened: as §1

[51] = biological target: Neu5Gc(a2-3)Gal(b1-3)GlcNAc
Procedure, shortened: as §1

[52] = biological target: Neu5Gc(a2-3)Gal(b1-4)[Fuc(a1-3)]GlcNAc
Procedure, shortened: as §1

[53] = biological target: Neu5Gc(b2-6)Gal(b1-4)GlcNAc
Procedure, shortened: as §1

B1: GSL-I (Griffonia simplicifolia) (protein)
chain: FNLPNFWSDVKDNIIFQGDANTTAGTLQLCKTNQYGNPLQYRAGRALYSDPVQLWDNKTGSVASFYTEFTFFLKITGDGPADGLAFFLAPPDSDVKDAGAYLGLFNKSTATQPSKNQVVAVEFDTWKNTDFPEPSYRHIGINVNSIVSVATKRWEDSDIFSGKIATARISYDGSAKILTVVLSYPDGADYILSHSVDLSKNLPNPIRVGISASTGANQFLTVYVLSWRFSSALQSTSVNAAMGPEIIRTVV
glycan array binding signal (z-score) [1]: -0.242 | glycan array binding signal (z-score) [2]: 0.367 | glycan array binding signal (z-score) [3]: -0.216 | glycan array binding signal (z-score) [4]: 7.04 | glycan array binding signal (z-score) [5]: -0.16 | glycan array binding signal (z-score) [6]: -0.232 | glycan array binding signal (z-score) [7]: -0.188 | glycan array binding signal (z-score) [8]: -0.311 | glycan array binding signal (z-score) [9]: -0.215 | glycan array binding signal (z-score) [10]: -0.236 | glycan array binding signal (z-score) [11]: 0.597 | glycan array binding signal (z-score) [12]: 5.7 | glycan array binding signal (z-score) [13]: 3.4 | glycan array binding signal (z-score) [14]: 0.283 | glycan array binding signal (z-score) [15]: 9.69 | glycan array binding signal (z-score) [16]: 1.82 | glycan array binding signal (z-score) [17]: 3.15 | glycan array binding signal (z-score) [18]: 4.53 | glycan array binding signal (z-score) [19]: -0.124 | glycan array binding signal (z-score) [20]: -0.194 | glycan array binding signal (z-score) [21]: -0.226 | glycan array binding signal (z-score) [22]: -0.203 | glycan array binding signal (z-score) [23]: -0.102 | glycan array binding signal (z-score) [24]: -0.312 | glycan array binding signal (z-score) [25]: -0.178 | glycan array binding signal (z-score) [26]: 6.1 | glycan array binding signal (z-score) [27]: 2.08 | glycan array binding signal (z-score) [28]: 1.85 | glycan array binding signal (z-score) [29]: -0.191 | glycan array binding signal (z-score) [30]: -0.272 | glycan array binding signal (z-score) [31]: -0.143 | glycan array binding signal (z-score) [32]: -0.199 | glycan array binding signal (z-score) [33]: -0.121 | glycan array binding signal (z-score) [34]: 0.036 | glycan array binding signal (z-score) [35]: -0.255 | glycan array binding signal (z-score) [36]: -0.193 | glycan array binding signal (z-score) [37]: -0.069 | glycan array binding signal (z-score) [38]: -0.033 | glycan array binding signal (z-score) [39]: -0.302 | glycan array binding signal (z-score) [40]: -0.305 | glycan array binding signal (z-score) [41]: -0.152 | glycan array binding signal (z-score) [42]: -0.283 | glycan array binding signal (z-score) [43]: -0.197 | glycan array binding signal (z-score) [44]: -0.261 | glycan array binding signal (z-score) [45]: 2.34 | glycan array binding signal (z-score) [46]: -0.227 | glycan array binding signal (z-score) [47]: 0.106 | glycan array binding signal (z-score) [48]: -0.048 | glycan array binding signal (z-score) [49]: -0.128 | glycan array binding signal (z-score) [50]: -0.271 | glycan array binding signal (z-score) [51]: -0.164 | glycan array binding signal (z-score) [52]: -0.153 | glycan array binding signal (z-score) [53]: -0.099
